± gives the standard deviation of the averaged measurements. Targets with the largest changes are over-represented here; the source holds about 6,200 in all.

Compound in the assay: Nc1ncnc2c1ncn2[C@@H]1O[C@H](COP(=O)(O)OP(=O)(O)NP(=O)(O)O)[C@@H](O)[C@H]1O [adenylyl imidodiphosphate]
In words: NP40-soluble protein abundance relative to vehicle (solubility fold change) (ratio); higher = more soluble protein in presence of AMP-PNP. A digest of the protocol: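 Each value is a fold change relative to the detergent-processed vehicle, calculated per replicate from vsn-normalised intensities. Jurkat crude lysate received eight concentrations (0.1 to 10 mM) for 10 min at room temperature and 3 min at 37 °C, then was solubilised in 0.8% NP40 with benzonase (60 min, 4 °C). The ultracentrifuged supernatant was TMT-labelled and run by LC-MS/MS in three independent experiments.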

UniProt Q92620, sequence (Q92620 whole entry): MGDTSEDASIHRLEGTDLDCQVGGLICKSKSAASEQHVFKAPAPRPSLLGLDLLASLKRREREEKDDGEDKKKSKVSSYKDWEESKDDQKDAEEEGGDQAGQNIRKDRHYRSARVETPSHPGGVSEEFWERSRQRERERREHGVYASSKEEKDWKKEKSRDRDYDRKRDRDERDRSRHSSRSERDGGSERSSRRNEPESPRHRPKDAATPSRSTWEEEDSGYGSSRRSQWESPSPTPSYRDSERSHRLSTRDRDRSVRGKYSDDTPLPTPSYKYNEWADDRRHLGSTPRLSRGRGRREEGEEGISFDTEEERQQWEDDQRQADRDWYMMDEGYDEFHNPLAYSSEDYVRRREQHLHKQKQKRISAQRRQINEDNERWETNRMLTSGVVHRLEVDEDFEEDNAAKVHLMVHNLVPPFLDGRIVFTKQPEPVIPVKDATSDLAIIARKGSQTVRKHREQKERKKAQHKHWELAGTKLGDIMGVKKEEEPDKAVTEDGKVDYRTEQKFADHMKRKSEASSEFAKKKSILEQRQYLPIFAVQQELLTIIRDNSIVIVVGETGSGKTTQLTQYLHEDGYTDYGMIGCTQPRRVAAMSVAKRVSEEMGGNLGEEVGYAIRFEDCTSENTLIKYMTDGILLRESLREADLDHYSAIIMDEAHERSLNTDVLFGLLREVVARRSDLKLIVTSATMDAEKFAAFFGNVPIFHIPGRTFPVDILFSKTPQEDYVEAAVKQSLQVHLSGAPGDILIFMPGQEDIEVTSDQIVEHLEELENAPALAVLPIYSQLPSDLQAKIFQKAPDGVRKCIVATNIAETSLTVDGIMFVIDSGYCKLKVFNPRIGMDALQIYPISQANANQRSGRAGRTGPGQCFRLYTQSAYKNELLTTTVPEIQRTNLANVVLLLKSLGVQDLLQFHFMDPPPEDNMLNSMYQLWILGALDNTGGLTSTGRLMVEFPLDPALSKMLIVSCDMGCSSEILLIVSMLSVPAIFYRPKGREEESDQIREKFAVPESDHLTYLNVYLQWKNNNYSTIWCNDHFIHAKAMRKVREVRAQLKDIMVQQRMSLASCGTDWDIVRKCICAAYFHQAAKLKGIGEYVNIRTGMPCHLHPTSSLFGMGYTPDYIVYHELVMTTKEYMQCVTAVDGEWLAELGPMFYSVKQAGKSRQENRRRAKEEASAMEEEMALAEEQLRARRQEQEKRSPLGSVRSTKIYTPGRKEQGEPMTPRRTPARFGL
UniProt Q5XUX1, sequence (Q5XUX1 whole entry): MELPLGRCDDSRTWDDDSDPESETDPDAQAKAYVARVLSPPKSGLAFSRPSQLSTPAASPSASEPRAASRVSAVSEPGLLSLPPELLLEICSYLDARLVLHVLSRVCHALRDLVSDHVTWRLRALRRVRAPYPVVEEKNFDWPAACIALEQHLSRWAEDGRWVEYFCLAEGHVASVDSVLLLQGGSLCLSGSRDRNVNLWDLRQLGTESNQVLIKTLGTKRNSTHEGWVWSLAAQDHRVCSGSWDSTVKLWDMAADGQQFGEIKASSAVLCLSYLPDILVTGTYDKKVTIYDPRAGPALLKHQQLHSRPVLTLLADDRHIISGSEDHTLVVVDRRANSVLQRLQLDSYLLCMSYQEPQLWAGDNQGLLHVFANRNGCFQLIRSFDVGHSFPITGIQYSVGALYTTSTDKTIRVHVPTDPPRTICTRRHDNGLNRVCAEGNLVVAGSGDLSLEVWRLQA
UniProt Q86UE4, sequence (Q86UE4 whole entry): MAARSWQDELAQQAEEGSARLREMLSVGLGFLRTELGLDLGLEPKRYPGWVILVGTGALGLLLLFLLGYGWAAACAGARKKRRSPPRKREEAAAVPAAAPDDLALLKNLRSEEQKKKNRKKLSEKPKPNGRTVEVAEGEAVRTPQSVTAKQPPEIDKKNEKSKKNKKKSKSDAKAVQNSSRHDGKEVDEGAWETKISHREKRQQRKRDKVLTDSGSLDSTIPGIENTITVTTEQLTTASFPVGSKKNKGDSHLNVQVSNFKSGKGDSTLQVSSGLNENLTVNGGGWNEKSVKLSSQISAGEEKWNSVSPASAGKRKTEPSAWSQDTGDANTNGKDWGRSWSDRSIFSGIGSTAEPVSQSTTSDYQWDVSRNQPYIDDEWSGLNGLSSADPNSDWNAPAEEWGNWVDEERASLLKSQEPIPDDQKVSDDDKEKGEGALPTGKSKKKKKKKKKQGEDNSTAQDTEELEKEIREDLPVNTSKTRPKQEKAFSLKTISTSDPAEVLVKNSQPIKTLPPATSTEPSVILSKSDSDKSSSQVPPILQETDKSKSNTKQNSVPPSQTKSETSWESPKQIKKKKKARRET
UniProt Q86W42, sequence (Q86W42 whole entry): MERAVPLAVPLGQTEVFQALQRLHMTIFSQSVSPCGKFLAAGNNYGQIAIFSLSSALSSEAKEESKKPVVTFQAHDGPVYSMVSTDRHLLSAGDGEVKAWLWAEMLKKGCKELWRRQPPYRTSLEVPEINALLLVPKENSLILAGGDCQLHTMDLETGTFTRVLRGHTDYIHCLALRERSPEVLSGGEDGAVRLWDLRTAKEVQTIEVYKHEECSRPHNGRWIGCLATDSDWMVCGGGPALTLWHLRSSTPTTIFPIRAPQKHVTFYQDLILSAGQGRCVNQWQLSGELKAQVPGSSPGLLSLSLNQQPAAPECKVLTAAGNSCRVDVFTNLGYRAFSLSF
UniProt Q7Z2K8, sequence (Q7Z2K8 whole entry): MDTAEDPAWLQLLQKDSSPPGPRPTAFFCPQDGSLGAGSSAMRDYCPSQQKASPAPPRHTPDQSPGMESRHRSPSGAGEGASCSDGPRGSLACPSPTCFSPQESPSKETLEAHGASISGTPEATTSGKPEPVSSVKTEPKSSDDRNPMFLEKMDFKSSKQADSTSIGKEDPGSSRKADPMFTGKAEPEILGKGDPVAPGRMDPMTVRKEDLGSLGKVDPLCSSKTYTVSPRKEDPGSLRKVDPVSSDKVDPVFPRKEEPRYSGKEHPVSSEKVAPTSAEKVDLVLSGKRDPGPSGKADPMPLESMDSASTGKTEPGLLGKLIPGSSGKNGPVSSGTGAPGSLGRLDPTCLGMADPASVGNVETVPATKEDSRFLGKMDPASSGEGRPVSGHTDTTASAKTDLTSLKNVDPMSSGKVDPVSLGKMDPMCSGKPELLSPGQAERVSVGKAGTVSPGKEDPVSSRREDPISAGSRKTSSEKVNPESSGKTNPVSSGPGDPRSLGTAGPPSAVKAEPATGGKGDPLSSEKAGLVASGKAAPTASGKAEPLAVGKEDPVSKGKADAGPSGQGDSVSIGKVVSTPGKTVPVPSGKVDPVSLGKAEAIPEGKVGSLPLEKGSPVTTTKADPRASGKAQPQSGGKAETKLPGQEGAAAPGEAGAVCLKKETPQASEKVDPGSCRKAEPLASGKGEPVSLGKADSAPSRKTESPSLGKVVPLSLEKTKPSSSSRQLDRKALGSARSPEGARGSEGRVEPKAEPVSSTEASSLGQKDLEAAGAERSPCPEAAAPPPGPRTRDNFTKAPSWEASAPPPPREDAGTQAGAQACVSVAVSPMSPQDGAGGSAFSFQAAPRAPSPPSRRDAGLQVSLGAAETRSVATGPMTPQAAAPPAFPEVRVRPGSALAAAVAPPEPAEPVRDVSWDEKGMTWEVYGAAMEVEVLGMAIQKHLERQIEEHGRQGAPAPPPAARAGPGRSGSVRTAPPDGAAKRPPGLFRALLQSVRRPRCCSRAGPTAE
UniProt Q8TAT6, sequence (Q8TAT6 whole entry): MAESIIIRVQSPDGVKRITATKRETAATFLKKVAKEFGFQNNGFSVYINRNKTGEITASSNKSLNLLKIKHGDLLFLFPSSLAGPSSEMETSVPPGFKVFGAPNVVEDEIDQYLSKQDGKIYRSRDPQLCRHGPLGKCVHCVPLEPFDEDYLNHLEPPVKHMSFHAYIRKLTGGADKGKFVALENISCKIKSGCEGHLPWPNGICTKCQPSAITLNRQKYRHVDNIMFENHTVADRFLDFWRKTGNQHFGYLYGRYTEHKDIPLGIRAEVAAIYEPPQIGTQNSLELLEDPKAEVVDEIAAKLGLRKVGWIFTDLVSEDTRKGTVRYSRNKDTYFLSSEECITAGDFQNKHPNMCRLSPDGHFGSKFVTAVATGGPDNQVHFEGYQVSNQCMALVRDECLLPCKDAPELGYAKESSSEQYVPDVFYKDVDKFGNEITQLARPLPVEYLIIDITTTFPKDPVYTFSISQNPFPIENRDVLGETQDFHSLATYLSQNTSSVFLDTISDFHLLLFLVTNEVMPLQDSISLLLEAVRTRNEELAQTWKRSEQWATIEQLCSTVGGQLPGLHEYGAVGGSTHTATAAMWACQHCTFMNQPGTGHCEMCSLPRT
UniProt Q13572, sequence (Q13572 whole entry): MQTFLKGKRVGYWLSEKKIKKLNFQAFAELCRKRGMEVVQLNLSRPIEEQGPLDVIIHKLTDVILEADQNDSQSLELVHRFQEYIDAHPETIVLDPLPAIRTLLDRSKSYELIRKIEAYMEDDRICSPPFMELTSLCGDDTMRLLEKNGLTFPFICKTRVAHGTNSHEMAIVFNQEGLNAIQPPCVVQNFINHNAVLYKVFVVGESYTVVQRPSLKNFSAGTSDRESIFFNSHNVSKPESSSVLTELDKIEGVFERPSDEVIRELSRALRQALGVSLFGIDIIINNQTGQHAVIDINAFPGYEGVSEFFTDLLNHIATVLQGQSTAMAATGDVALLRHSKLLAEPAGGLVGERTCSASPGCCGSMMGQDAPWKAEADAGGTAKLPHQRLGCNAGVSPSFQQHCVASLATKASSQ
UniProt Q6P6C2, sequence (Q6P6C2 whole entry, looked up): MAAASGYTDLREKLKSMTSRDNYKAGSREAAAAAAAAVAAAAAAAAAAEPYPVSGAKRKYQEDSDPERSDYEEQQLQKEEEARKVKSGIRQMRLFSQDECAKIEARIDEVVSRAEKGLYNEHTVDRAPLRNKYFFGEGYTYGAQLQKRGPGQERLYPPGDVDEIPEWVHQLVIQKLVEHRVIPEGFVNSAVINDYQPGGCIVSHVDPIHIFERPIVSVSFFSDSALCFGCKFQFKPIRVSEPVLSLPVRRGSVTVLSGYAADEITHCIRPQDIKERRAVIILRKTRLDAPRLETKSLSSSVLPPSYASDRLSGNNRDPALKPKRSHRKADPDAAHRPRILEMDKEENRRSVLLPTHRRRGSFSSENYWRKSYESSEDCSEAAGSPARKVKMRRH

UniProt Q86UK7|Q86UK7-3|Q86UK7-2: the NP40-soluble protein abundance is 1.03 ± 0.043 (concentration: 1mM); 1.03 ± 0.022 (concentration: 2mM); 1.07 ± 0.031 (concentration: 4mM); 1.08 ± 0.038 (concentration: 6mM); 1.1 ± 0.048 (concentration: 8mM); 1.11 ± 0.07 (concentration: 10mM).
In the case of UniProt Q969T7|Q969T7-2, the NP40-soluble protein abundance (concentration: 1mM) is 0.981 ± 0.054; the NP40-soluble protein abundance (concentration: 2mM) came out at 0.95 ± 0.043; the NP40-soluble protein abundance (concentration: 4mM) worked out at 0.999 ± 0.029; the NP40-soluble protein abundance (concentration: 6mM) was determined as 0.966 ± 0.025; the NP40-soluble protein abundance (concentration: 8mM) was determined as 0.96 ± 0.042; the NP40-soluble protein abundance (concentration: 10mM) worked out at 0.963 ± 0.046.
For UniProt Q15056-2|Q15056, the NP40-soluble protein abundance (concentration: 1mM) amounted to 0.999 ± 0.037; the NP40-soluble protein abundance (concentration: 2mM) worked out at 1.03 ± 0.035; the NP40-soluble protein abundance (concentration: 4mM) worked out at 0.945 ± 0.14; the NP40-soluble protein abundance (concentration: 6mM) worked out at 0.94 ± 0.081; the NP40-soluble protein abundance (concentration: 8mM) was found to be 0.929 ± 0.087; the NP40-soluble protein abundance (concentration: 10mM) was 0.884 ± 0.21.
Consider “UniProt Q8NHM5|Q8NHM5-2|Q8NHM5-3|Q8NHM5-4”, for which the NP40-soluble protein abundance was 1.02 ± 0.024 (concentration: 1mM); 1.034 ± 0.0075 (concentration: 2mM); 1.04 ± 0.054 (concentration: 4mM); 1.04 ± 0.04 (concentration: 6mM); 1.01 ± 0.021 (concentration: 8mM); 1.04 ± 0.034 (concentration: 10mM).
Regarding THOC2 (UniProt Q8NI27), the NP40-soluble protein abundance (concentration: 1mM) is 1.36 ± 0.16; the NP40-soluble protein abundance (concentration: 2mM) stood at 1.46 ± 0.2; the NP40-soluble protein abundance (concentration: 4mM) is 1.63 ± 0.29; the NP40-soluble protein abundance (concentration: 6mM) came out at 1.87 ± 0.53; the NP40-soluble protein abundance (concentration: 8mM) is 2.02 ± 0.6; the NP40-soluble protein abundance (concentration: 10mM) was 2.15 ± 0.77.
Regarding UniProt Q92576|Q92576-2, the NP40-soluble protein abundance was 1.046 ± 0.0099 (concentration: 1mM); 1.09 ± 0.048 (concentration: 2mM); 1.08 ± 0.008 (concentration: 4mM); 1.08 ± 0.07 (concentration: 6mM); 1.09 ± 0.04 (concentration: 8mM); 1.11 ± 0.046 (concentration: 10mM).
As to PRPF8 (UniProt Q6P2Q9), the NP40-soluble protein abundance reads like this: (concentration: 1mM) 0.989 ± 0.039; (concentration: 2mM) 0.892 ± 0.15; (concentration: 4mM) 0.979 ± 0.085; (concentration: 6mM) 0.966 ± 0.098; (concentration: 8mM) 1.05 ± 0.13; (concentration: 10mM) 1.02 ± 0.16.
On to UniProt Q7Z2K8|Q7Z2K8-2, for which the NP40-soluble protein abundance is 0.958 ± 0.012 (concentration: 1mM); 0.913 ± 0.023 (concentration: 2mM); 1.12 ± 0.049 (concentration: 4mM); 1.1 ± 0.038 (concentration: 6mM); 0.932 ± 0.057 (concentration: 8mM); 0.932 ± 0.031 (concentration: 10mM).
With ITPK1 (UniProt Q13572), the NP40-soluble protein abundance by setting is: (concentration: 1mM) 1.019 ± 0.0014; (concentration: 2mM) 1.035 ± 0.0039; (concentration: 4mM) 1.01 ± 0.014; (concentration: 6mM) 0.992 ± 0.025; (concentration: 8mM) 1.02 ± 0.04; (concentration: 10mM) 0.9738 ± 0.0084.
For the target UniProt Q16698-2|Q16698, the NP40-soluble protein abundance was 1.06 ± 0.085 (concentration: 1mM); 1.11 ± 0.058 (concentration: 2mM); 1.19 ± 0.08 (concentration: 4mM); 1.21 ± 0.014 (concentration: 6mM); 1.26 ± 0.041 (concentration: 8mM); 1.25 ± 0.02 (concentration: 10mM).
MTDH (UniProt Q86UE4): the NP40-soluble protein abundance reads like this: (concentration: 1mM) 1.13 ± 0.046; (concentration: 2mM) 1.3 ± 0.16; (concentration: 4mM) 1.32 ± 0.073; (concentration: 6mM) 1.46 ± 0.2; (concentration: 8mM) 1.47 ± 0.17; (concentration: 10mM) 1.58 ± 0.17.
Turning to UniProt Q86W42|Q86W42-2, the NP40-soluble protein abundance runs as follows: (concentration: 1mM) 1.17 ± 0.087; (concentration: 2mM) 1.25 ± 0.065; (concentration: 4mM) 1.36 ± 0.11; (concentration: 6mM) 1.49 ± 0.1; (concentration: 8mM) 1.65 ± 0.18; (concentration: 10mM) 1.67 ± 0.27.
As for DTX3L (UniProt Q8TDB6), the NP40-soluble protein abundance is 1.03 ± 0.02 (concentration: 1mM); 1.01 ± 0.024 (concentration: 2mM); 1.04 ± 0.059 (concentration: 4mM); 0.994 ± 0.03 (concentration: 6mM); 0.996 ± 0.038 (concentration: 8mM); 0.993 ± 0.022 (concentration: 10mM).
KBTBD8 (UniProt Q8NFY9): the NP40-soluble protein abundance amounted to 0.953 ± 0.046 (concentration: 1mM); 0.944 ± 0.043 (concentration: 2mM); 0.955 ± 0.035 (concentration: 4mM); 0.976 ± 0.018 (concentration: 6mM); 0.973 ± 0.02 (concentration: 8mM); 0.965 ± 0.025 (concentration: 10mM).
As for LEO1 (UniProt Q8WVC0), the NP40-soluble protein abundance (concentration: 1mM) was found to be 1.025 ± 0.006; the NP40-soluble protein abundance (concentration: 2mM) is 1.04 ± 0.062; the NP40-soluble protein abundance (concentration: 4mM) is 1.01 ± 0.029; the NP40-soluble protein abundance (concentration: 6mM) turned out to be 1.02 ± 0.03; the NP40-soluble protein abundance (concentration: 8mM) came to 0.997 ± 0.016; the NP40-soluble protein abundance (concentration: 10mM) turned out to be 1.02 ± 0.024.
As to DHX38 (UniProt Q92620), the NP40-soluble protein abundance reads like this: (concentration: 1mM) 1.016 ± 0.0095; (concentration: 2mM) 1.03 ± 0.037; (concentration: 4mM) 1.03 ± 0.012; (concentration: 6mM) 1.01 ± 0.055; (concentration: 8mM) 1.04 ± 0.034; (concentration: 10mM) 1.03 ± 0.023.
Take UniProt Q5JTJ3|Q5JTJ3-2|Q5JTJ3-3|X6R5Z6: the NP40-soluble protein abundance worked out at 1.02 ± 0.015 (concentration: 1mM); 1.04 ± 0.081 (concentration: 2mM); 0.991 ± 0.038 (concentration: 4mM); 0.97 ± 0.043 (concentration: 6mM); 0.943 ± 0.016 (concentration: 8mM); 0.966 ± 0.046 (concentration: 10mM).
For the target MDC1 (UniProt Q14676), the NP40-soluble protein abundance (concentration: 1mM) came out at 1.13 ± 0.032; the NP40-soluble protein abundance (concentration: 2mM) worked out at 1.31 ± 0.086; the NP40-soluble protein abundance (concentration: 4mM) turned out to be 1.49 ± 0.12; the NP40-soluble protein abundance (concentration: 6mM) came out at 1.86 ± 0.28; the NP40-soluble protein abundance (concentration: 8mM) is 2.04 ± 0.41; the NP40-soluble protein abundance (concentration: 10mM) was found to be 2.34 ± 0.53.
Turning to UniProt Q8WUB8|Q8WUB8-2|Q8WUB8-3|S5FZ81, the NP40-soluble protein abundance was 1.01 ± 0.045 (concentration: 1mM); 1.04 ± 0.034 (concentration: 2mM); 1.07 ± 0.023 (concentration: 4mM); 1.11 ± 0.045 (concentration: 6mM); 1.08 ± 0.051 (concentration: 8mM); 1.15 ± 0.061 (concentration: 10mM).
Turning to UniProt Q8TAT6|Q8TAT6-2, the NP40-soluble protein abundance runs as follows: (concentration: 1mM) 0.955 ± 0.025; (concentration: 2mM) 0.961 ± 0.022; (concentration: 4mM) 0.968 ± 0.044; (concentration: 6mM) 0.983 ± 0.015; (concentration: 8mM) 0.991 ± 0.036; (concentration: 10mM) 1.02 ± 0.025.
As to DNAJB14 (UniProt Q8TBM8), the NP40-soluble protein abundance by setting is: (concentration: 1mM) 0.975 ± 0.025; (concentration: 2mM) 0.987 ± 0.066; (concentration: 4mM) 0.971 ± 0.028; (concentration: 6mM) 0.953 ± 0.039; (concentration: 8mM) 0.952 ± 0.035; (concentration: 10mM) 0.947 ± 0.035.
As for UniProt Q92614|Q92614-2|Q92614-4, the NP40-soluble protein abundance runs as follows: (concentration: 1mM) 1.02 ± 0.025; (concentration: 2mM) 1.05 ± 0.026; (concentration: 4mM) 1.01 ± 0.014; (concentration: 6mM) 0.984 ± 0.045; (concentration: 8mM) 0.955 ± 0.026; (concentration: 10mM) 0.971 ± 0.042.
Take UniProt Q6P6C2|Q6P6C2-1: the NP40-soluble protein abundance by setting is: (concentration: 1mM) 1.15 ± 0.065; (concentration: 2mM) 1.17 ± 0.036; (concentration: 4mM) 1.22 ± 0.07; (concentration: 6mM) 1.24 ± 0.13; (concentration: 8mM) 1.3 ± 0.13; (concentration: 10mM) 1.33 ± 0.11.
In the case of UniProt Q5XUX1|Q5XUX1-3|Q5XUX1-2, the NP40-soluble protein abundance is 0.986 ± 0.017 (concentration: 1mM); 0.96 ± 0.042 (concentration: 2mM); 0.976 ± 0.026 (concentration: 4mM); 0.993 ± 0.021 (concentration: 6mM); 0.982 ± 0.024 (concentration: 8mM); 0.969 ± 0.028 (concentration: 10mM).
For the target URB2 (UniProt Q14146), the NP40-soluble protein abundance (concentration: 1mM) came out at 0.971 ± 0.018; the NP40-soluble protein abundance (concentration: 2mM) stood at 0.9722 ± 0.0054; the NP40-soluble protein abundance (concentration: 4mM) was 0.988 ± 0.013; the NP40-soluble protein abundance (concentration: 6mM) came out at 1.05 ± 0.018; the NP40-soluble protein abundance (concentration: 8mM) turned out to be 1.07 ± 0.023; the NP40-soluble protein abundance (concentration: 10mM) stood at 1.1 ± 0.055.

The record behind these values is the supplement of paper PMC6411743.
